Measurements as given in the supplement of paper PMC6658780.
Structures can show the parent of a compound that is named as a salt. ± gives the standard deviation of the averaged measurements.

These compounds were tested on Klebsiella pneumoniae KPC-119 (assay: percent growth inhibition of drug alone vs DMSO control; higher = more growth inhibition). Conditions: antibiotic (0.125x MIC): none (0.1% DMSO); 7 µM.

Row | Compound | percent growth inhibition of drug alone [%]
1 | CCCCCCCCNC(C)C(O)c1ccc(SC(C)C)cc1 (centres undefined) [Suloctidil] | -1.6 ± 0.96
2 | CCn1cc(C(=O)O)c(=O)c2cc(F)c(N3CCNCC3)nc21 [Enoxacin] | 1.76 ± 1.6
3 | CC(C)(C)CC(C)(C)c1ccc(OCCOCC[N+](C)(C)Cc2ccccc2)cc1 [Benzethonium chloride] | 2.21 ± 0.87
4 | Nc1nc(/C(=C/CC(=O)O)C(=O)N[C@@H]2C(=O)N3C(C(=O)O)=CCS[C@H]23)cs1 [Ceftibuten] | 38.6 ± 4.3
5 | C/C(=C\C(=O)OCCCCCCCCC(=O)O)C[C@@H]1OC[C@H](C[C@@H]2O[C@H]2[C@@H](C)[C@H](C)O)[C@@H](O)[C@H]1O [Mupirocin] | 1.64 ± 1.8
6 | COC(=O)N/N=C/c1c[n+]([O-])c2ccccc2[n+]1[O-] [Carbadox] | 1.29 ± 2
7 | CO/N=C(\C(=O)N[C@@H]1C(=O)N2C(C(=O)O)=C(C[N+]3(C)CCCC3)CS[C@H]12)c1csc(N)n1 [Cefepime hydrochloride] | 3.95 ± 2.2
8 | CN(C)CCCN1c2ccccc2Sc2ccc(Cl)cc21 [Chlorpromazine hydrochloride] | -3.83 ± 2.6
9 | O=C1NCCN1c1ncc([N+](=O)[O-])s1 [Niridazole] | 9.23 ± 8.8
10 | NCC[C@H](O)C(=O)N[C@@H]1C[C@H](N)[C@@H](O[C@H]2O[C@H](CN)[C@@H](O)[C@H](O)[C@H]2O)[C@H](O)[C@H]1O[C@H]1O[C@H](CO)[C@@H](O)[C@H](N)[C@H]1O [Amikacin hydrate] | 3.37 ± 0.38
11 | CC1COc2c(N3CCN(C)CC3)c(F)cc3c(=O)c(C(=O)O)cn1c23 (centres undefined) [Ofloxacin] | 47.1 ± 5
12 | CC(=O)OCC(=O)[C@@]1(O)CC[C@H]2[C@@H]3CCC4=CC(=O)CC[C@]4(C)[C@@]3(F)[C@@H](O)C[C@@]21C [Fludrocortisone acetate] | 1.64 ± 0.4
13 | C[C@H]1c2cccc(O)c2C(=O)C2=C(O)[C@]3(O)C(=O)C(C(N)=O)=C(O)[C@@H](N(C)C)[C@@H]3[C@@H](O)[C@@H]21 [Doxycycline hydrochloride] | 15.8 ± 3
14 | C=CC1=C(C(=O)O)N2C(=O)[C@@H](NC(=O)/C(=N\OCC(=O)O)c3csc(N)n3)[C@H]2SC1 [Cefixime] | 9.48 ± 2.4
